# Source: the supplement of paper PMC12282887
# ± gives the standard deviation of the averaged measurements.
# What was measured:
# Test in all cases: promoter activity interaction Z-score (Lux/OD deviation from empty-vector control); higher = stronger promoter induction by the compound
# [1] = test system: E. coli BW25113 acrABp lux reporter
# How it was run: (§1)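 E. coli BW25113 (wild type or marA, soxS or rob deletion) carrying low-copy luxCDABE promoter reporters grew in 40 µl LB Lennox in 384-well plates at 37°C. Each compound was tested at four 1:2 dilutions in biological duplicates. OD600 and luminescence were read every 30 min for 12 h. Areas were taken over 0–8 h (wild type) or 1–9 h (mutants), and wells below 10% of median growth area were removed. The score is the Z-transformed residual of growth-normalised luminescence fitted against the empty-vector control.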
# [2] = test system: E. coli BW25113 marRABp lux reporter
# How it was run: as §1
# [3] = test system: E. coli BW25113 micFp lux reporter
# How it was run: as §1
# [4] = test system: E. coli BW25113 ompFp lux reporter
# How it was run: as §1
# [5] = test system: E. coli BW25113 robp lux reporter
# How it was run: as §1
# [6] = test system: E. coli BW25113 soxSp lux reporter
# How it was run: as §1
# [7] = test system: E. coli BW25113 tolCp lux reporter
# How it was run: as §1
# [8] = 20 µg/ml, genetic background: wild type
# [9] = 20 µg/ml, genetic background: ΔmarA
# [10] = 20 µg/ml, genetic background: Δrob
# [11] = 20 µg/ml, genetic background: ΔsoxS
# [12] = 39.9 µg/ml, genetic background: wild type
# [13] = 39.9 µg/ml, genetic background: ΔmarA
# [14] = 39.9 µg/ml, genetic background: Δrob
# [15] = 39.9 µg/ml, genetic background: ΔsoxS
# [16] = 79.8 µg/ml, genetic background: wild type
# [17] = 79.8 µg/ml, genetic background: ΔmarA
# [18] = 79.8 µg/ml, genetic background: Δrob
# [19] = 79.8 µg/ml, genetic background: ΔsoxS
# [20] = 159.6 µg/ml, genetic background: wild type
# [21] = 159.6 µg/ml, genetic background: ΔmarA
# [22] = 159.6 µg/ml, genetic background: Δrob
# [23] = 159.6 µg/ml, genetic background: ΔsoxS
smiles,measurement,setting,value
NC[C@H](O)c1ccc(O)c(O)c1 [Noradrenalin],promoter activity interaction Z-score,[1]; [8],0.191 ± 0.043
same,promoter activity interaction Z-score,[1]; [9],0.362 ± 0.59
same,promoter activity interaction Z-score,[1]; [10],0.47 ± 0.3
same,promoter activity interaction Z-score,[1]; [11],0.122 ± 0.4
same,promoter activity interaction Z-score,[1]; [12],0.0636 ± 0.28
same,promoter activity interaction Z-score,[1]; [13],0.359 ± 0.28
same,promoter activity interaction Z-score,[1]; [14],0.344 ± 0.66
same,promoter activity interaction Z-score,[1]; [15],0.23 ± 0.37
same,promoter activity interaction Z-score,[1]; [16],0.335 ± 0.023
same,promoter activity interaction Z-score,[1]; [17],-0.978 ± 0.27
same,promoter activity interaction Z-score,[1]; [18],0.541 ± 0.3
same,promoter activity interaction Z-score,[1]; [19],0.0112 ± 0.031
same,promoter activity interaction Z-score,[1]; [20],0.208 ± 0.26
same,promoter activity interaction Z-score,[1]; [21],0.422 ± 0.39
same,promoter activity interaction Z-score,[1]; [22],0.664 ± 0.6
same,promoter activity interaction Z-score,[1]; [23],0.626 ± 0.16
same,promoter activity interaction Z-score,[2]; [8],0.189 ± 0.16
same,promoter activity interaction Z-score,[2]; [9],0.444 ± 0.053
same,promoter activity interaction Z-score,[2]; [10],0.108 ± 0.12
same,promoter activity interaction Z-score,[2]; [11],0.239 ± 0.13
same,promoter activity interaction Z-score,[2]; [12],0.0664 ± 0.085
same,promoter activity interaction Z-score,[2]; [13],0.371 ± 0.24
same,promoter activity interaction Z-score,[2]; [14],0.256 ± 0.08
same,promoter activity interaction Z-score,[2]; [15],0.078 ± 0.037
same,promoter activity interaction Z-score,[2]; [16],0.253 ± 0.15
same,promoter activity interaction Z-score,[2]; [17],-0.0312 ± 0.044
same,promoter activity interaction Z-score,[2]; [18],-0.0145 ± 0.019
same,promoter activity interaction Z-score,[2]; [19],0.36 ± 0.27
same,promoter activity interaction Z-score,[2]; [20],0.17 ± 0.12
same,promoter activity interaction Z-score,[2]; [21],-0.0497 ± 0.011
same,promoter activity interaction Z-score,[2]; [22],0.0596 ± 0.2
same,promoter activity interaction Z-score,[2]; [23],0.217 ± 0.22
same,promoter activity interaction Z-score,[3]; [8],-0.0178 ± 0.045
same,promoter activity interaction Z-score,[3]; [9],0.0504 ± 0.056
same,promoter activity interaction Z-score,[3]; [10],-0.0409 ± 0.027
same,promoter activity interaction Z-score,[3]; [11],0.0398 ± 0.17
same,promoter activity interaction Z-score,[3]; [12],-0.101 ± 0.2
same,promoter activity interaction Z-score,[3]; [13],-0.00878 ± 0.065
same,promoter activity interaction Z-score,[3]; [14],-0.0156 ± 0.16
same,promoter activity interaction Z-score,[3]; [15],-0.114 ± 0.0037
same,promoter activity interaction Z-score,[3]; [16],0.00145 ± 0.18
same,promoter activity interaction Z-score,[3]; [17],-0.0653 ± 0.027
same,promoter activity interaction Z-score,[3]; [18],-0.14 ± 0.2
same,promoter activity interaction Z-score,[3]; [19],0.0484 ± 0.0015
same,promoter activity interaction Z-score,[3]; [20],-0.129 ± 0.14
same,promoter activity interaction Z-score,[3]; [21],-0.17 ± 0.03
same,promoter activity interaction Z-score,[3]; [22],-0.105 ± 0.047
same,promoter activity interaction Z-score,[3]; [23],-0.0781 ± 0.094
same,promoter activity interaction Z-score,[4]; [8],0.507 ± 0.061
same,promoter activity interaction Z-score,[4]; [9],0.708 ± 0.42
same,promoter activity interaction Z-score,[4]; [10],0.59 ± 0.074
same,promoter activity interaction Z-score,[4]; [11],0.138 ± 0.1
same,promoter activity interaction Z-score,[4]; [12],0.854 ± 0.025
same,promoter activity interaction Z-score,[4]; [13],0.48 ± 0.12
same,promoter activity interaction Z-score,[4]; [14],0.602 ± 0.42
same,promoter activity interaction Z-score,[4]; [15],0.403 ± 0.22
same,promoter activity interaction Z-score,[4]; [16],0.895 ± 0.33
same,promoter activity interaction Z-score,[4]; [17],0.0373 ± 0.12
same,promoter activity interaction Z-score,[4]; [18],0.307 ± 0.14
same,promoter activity interaction Z-score,[4]; [19],0.13 ± 0.09
same,promoter activity interaction Z-score,[4]; [20],1.01 ± 0.25
same,promoter activity interaction Z-score,[4]; [21],0.851 ± 0.14
same,promoter activity interaction Z-score,[4]; [22],0.476 ± 1.1
same,promoter activity interaction Z-score,[4]; [23],1.13 ± 0.2
same,promoter activity interaction Z-score,[5]; [8],0.547 ± 0.64
same,promoter activity interaction Z-score,[5]; [9],0.384 ± 0.1
same,promoter activity interaction Z-score,[5]; [10],0.384 ± 0.47
same,promoter activity interaction Z-score,[5]; [11],1.12 ± 0.86
same,promoter activity interaction Z-score,[5]; [12],0.762 ± 0.056
same,promoter activity interaction Z-score,[5]; [13],1.14 ± 0.33
same,promoter activity interaction Z-score,[5]; [14],0.129 ± 0.011
same,promoter activity interaction Z-score,[5]; [15],0.395 ± 0.56
same,promoter activity interaction Z-score,[5]; [16],0.33 ± 0.14
same,promoter activity interaction Z-score,[5]; [17],-0.159 ± 0.14
same,promoter activity interaction Z-score,[5]; [18],-0.0403 ± 0.17
same,promoter activity interaction Z-score,[5]; [19],0.042 ± 0.74
same,promoter activity interaction Z-score,[5]; [20],0.223 ± 0.48
same,promoter activity interaction Z-score,[5]; [21],-0.276 ± 0.24
same,promoter activity interaction Z-score,[5]; [22],-0.36 ± 0.58
same,promoter activity interaction Z-score,[5]; [23],-0.182 ± 0.36
same,promoter activity interaction Z-score,[6]; [8],-0.0849 ± 0.038
same,promoter activity interaction Z-score,[6]; [9],-0.0801 ± 0.073
same,promoter activity interaction Z-score,[6]; [10],-0.113 ± 0.058
same,promoter activity interaction Z-score,[6]; [11],0.0191 ± 0.33
same,promoter activity interaction Z-score,[6]; [12],0.0167 ± 0.12
same,promoter activity interaction Z-score,[6]; [13],-0.0796 ± 0.033
same,promoter activity interaction Z-score,[6]; [14],-0.0193 ± 0.2
same,promoter activity interaction Z-score,[6]; [15],0.0258 ± 0.27
same,promoter activity interaction Z-score,[6]; [16],-0.0633 ± 0.035
same,promoter activity interaction Z-score,[6]; [17],-0.258 ± 0.028
same,promoter activity interaction Z-score,[6]; [18],-0.159 ± 0.19
same,promoter activity interaction Z-score,[6]; [19],-0.00763 ± 0.11
same,promoter activity interaction Z-score,[6]; [20],-0.154 ± 0.0074
same,promoter activity interaction Z-score,[6]; [21],-0.357 ± 0.097
same,promoter activity interaction Z-score,[6]; [22],-0.388 ± 0.16
same,promoter activity interaction Z-score,[6]; [23],-0.0342 ± 0.11
same,promoter activity interaction Z-score,[7]; [8],0.0786 ± 0.23
same,promoter activity interaction Z-score,[7]; [9],0.206 ± 1.2
same,promoter activity interaction Z-score,[7]; [10],-0.339 ± 0.25
same,promoter activity interaction Z-score,[7]; [11],-0.485 ± 0.31
same,promoter activity interaction Z-score,[7]; [12],-0.478 ± 0.28
same,promoter activity interaction Z-score,[7]; [13],0.198 ± 0.13
same,promoter activity interaction Z-score,[7]; [14],-0.000984 ± 1.4
same,promoter activity interaction Z-score,[7]; [15],-0.431 ± 0.54
same,promoter activity interaction Z-score,[7]; [16],0.0142 ± 0.56
same,promoter activity interaction Z-score,[7]; [17],-0.267 ± 0.49
same,promoter activity interaction Z-score,[7]; [18],0.254 ± 0.35
same,promoter activity interaction Z-score,[7]; [19],-0.273 ± 0.31
same,promoter activity interaction Z-score,[7]; [20],-0.957 ± 1.4
same,promoter activity interaction Z-score,[7]; [21],-0.659 ± 0.07
same,promoter activity interaction Z-score,[7]; [22],-0.565 ± 0.4
same,promoter activity interaction Z-score,[7]; [23],-0.633 ± 0.011
